High-throughput results (PubChem BioAssay)
The sample as a whole holds a higher share of hits than the screen did.
HIV RNase H inh-1: HIV-1 RT RNase H inhibitors, primary screen, biochemical, fluorescence; inhibition, % at 10 µM; Gag-Pol polyprotein (Human immunodeficiency virus type 1 group M subtype B (isolate …; actives 1.9% (n = 65,000); RT-RNase H RNA/DNA duplex cleavage; AID 565, 2006; in the data active = inhibition above about 50%
HIV RNase H inh-2: HIV-1 RT RNase H inhibitors, retest, confirmation, biochemical; AID 651, 2007; inhibition, % at 10 µM; actives 39% (n = 1,000); Recombinant RT RNase H, fluorescent RNA/DNA duplex cleavage; shares compounds with HIV RNase H inh-1; in the data active = inhibition above about 48%
An asterisk follows results filed as active.

SMILES | HIV RNase H inh-1 | others
COCC(C)NCc1ccccc1C (stereo not given) | -9
Cc1cc(C(=O)Nc2ccc(S(=O)(=O)Nc3nccs3)cc2)c(C)o1 | -4
CC(=O)c1c(C(C)=O)c(C)n(NC(=O)c2ccncc2)c1C | -5
CCN(CC)c1ccc(C=N/C(C#N)=C(\N)C#N)cc1 | 80* | HIV RNase H inh-2=45
CCCCN(CCCC)S(=O)(=O)c1ccc(C(=O)Nc2nnc(COC)o2)cc1 | 21
CCOc1ccc(N2CCn3c2nc2c3c(=O)n(CCc3ccccc3)c(=O)n2C)cc1 | 22
COc1ccc(NC(=O)CSc2nc3sc(C)c(C)c3c(=O)n2Cc2ccco2)cc1 | -15
Cc1cc(C)n2nc(C(=O)NCc3ccccc3)cc2n1 | 88*
c1csc(-c2nn3c(Cn4nnc5ccccc54)nnc3s2)c1 | -48
CCn1c(=O)cc(SCC(=O)N2CCN(c3ccccc3OC)CC2)c2ccccc21 | 71* | HIV RNase H inh-2=9
CCNc1nc(N)nc(Oc2ccc(OCCOc3ccc(Cl)cc3Cl)nn2)n1 | -21
O=C(O)CSc1nnc(Cn2nnc3ccccc32)n1CCc1ccccc1 | -18
CSc1nc(C)cc(NC(N)=O)n1 | -10
NC(=O)c1cc(Cc2ccccc2)sc1NC(=O)c1ccco1 | 89* | HIV RNase H inh-2=31
Cn1cc(Cl)nc1C(O)c1ccccc1 (stereo not given) | -3
O=C(c1ccccc1)N(CCN1CCOCC1)C1(C(=O)Nc2ccccc2)CCCCC1 | 3
O=C(O)c1cccc(S(=O)(=O)N2CCOCC2)c1 | 1
CCCOc1c(OC)cccc1C1CC(=O)Nc2cc(OC)c(OC)c(OC)c21 (stereo not given) | 66* | HIV RNase H inh-2=35
COc1ccc(C(=O)Nc2nnc(Cc3cccs3)s2)cc1OC | 4
COc1ccc(C2CC(=O)N3C(=C2C#N)SCC3(O)c2ccccc2)cc1 (stereo not given) | -4
CCOC(=O)C1CCN(Cc2nc3ccc(Cl)cc3n2CCO)CC1 | 11
NC(CO)C(=O)NNCc1ccc(O)c(O)c1O (stereo not given) | 30 | HIV RNase H inh-2=32
O=C(O)c1ccc(Cl)c(NC(=O)C2CCCN2S(=O)(=O)c2cccc3nsnc23)c1 (stereo not given) | -1
CCOC(=O)c1c(NC(=O)c2csc(C)c2)sc(C(C)=O)c1C | -11
COC(=O)CN1C(=O)C(O)(CC(=O)c2ccc(C)cc2)c2ccccc21 (stereo not given) | 54* | HIV RNase H inh-2=-1
SMILES | HIV RNase H inh-1 | others
CCOc1ccc(S(=O)(=O)NC(C)(C)C)cc1-c1nc2c(C(C)(C)C)nn(C)c2c(=O)[nH]1 | 1
O=C(CCC(=O)c1ccc(F)cc1)OC1CCOC1=O (stereo not given) | 1
O=C(CSc1n[nH]c(-c2ccncc2)n1)c1ccccc1 | -5
Cc1ccc2c(c1C)NC(C(=O)O)C1CC=CC21 (stereo not given) | 96* | HIV RNase H inh-2=69*
Cc1cc(C(=O)OCn2nnc3ccccc3c2=O)c(C)n1-c1ccccc1 | -36
CC1(C)C(=O)OC(c2cccs2)C(C)(C)C1=O (stereo not given) | -14
COc1cccc(NC(=O)N2CCN(c3ccc(C(F)(F)F)cn3)CC2)c1 | -13
Cc1ccc(NCCNc2ccc(C)cc2)cc1 | -4
C=CCn1c(SCc2nc(N)nc(N3CCCCC3)n2)nnc1-c1ccco1 | 1
Cc1nn(-c2ccccc2)c2nc(-c3ccco3)cc(C(=O)O)c12 | 23
COC(=O)/C=c1/sc2nc3ccccc3n2c1=O | -3
CCC(CC)C(=O)Nc1cc(C)c2c(=O)oc3ccccc3c2n1 | -5
O=C1CC(N2CCN(c3ccc(O)cc3)CC2)C(=O)N1Cc1cccs1 (stereo not given) | 81* | HIV RNase H inh-2=20
O=C(c1ccc(S(=O)(=O)N2CCCCCC2)cc1)N1CCN(c2ccccn2)CC1 | -3
CC(C)N(CCCNC(=O)CC1Oc2ccccc2NC1=O)Cc1ccccc1 (stereo not given) | 0
O=C(Nc1nnc(CC(=O)N2CCOCC2)s1)c1cccs1 | -2
Clc1ccc(-c2nn3c(Cn4cnc5ccccc54)nnc3s2)c(Cl)c1 | 71*
CCCn1c(N2CCN(CC(=O)c3c[nH]c4ccccc34)CC2)nc2c1c(=O)[nH]c(=O)n2C | -1
O=C(O)c1ccc2[nH]c3c(c2c1)CSCC3 | 66* | HIV RNase H inh-2=-1
Cc1ccc(-c2nnn(CC(=O)Nc3cccc4c3CCCC4)n2)o1 | 71* | HIV RNase H inh-2=7
Cc1cc(C)cc(N(CC(=O)NCc2cccnc2)S(C)(=O)=O)c1 | -9
Cc1ccc(-n2c(SCC3CCCCO3)nnc2-c2ccco2)cc1 (stereo not given) | -5
O=C(Nc1sc2c(c1C(=O)NC1CC1)CCCCCC2)c1ccco1 | 29
CCOc1ccc(CCNC(=O)CN2CCN(Cc3ccccc3C)C2=O)cc1OCC | -10
